Screens: PubChem BioAssay, National Center for Advancing Translational Sciences (NCATS)
Rows were chosen to be rich in hits. Some 15% of all compounds tested hit in one or more screens of this group.
12-LOX inh: ALOX12 (human) lipoxygenase inhibition. P18054. Potency, µM (series often up to 108 µM), for the others: top-dose activity change, negative = inhibition, hits mostly inhibitors. actives 1.1% (n = 580,000). purified 12hLO, xylenol orange hydroperoxide absorbance
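Purified human 12hLO at 150 nM in 25 mM Hepes, 0.01% Triton X-100, pH 7.0, preincubated 15 min at room temperature with compound. Reaction started with 40 uM arachidonic acid, 30 min at room temperature. Hydroperoxide measured by Fe-xylenol orange, 573/405 nm absorbance ratio.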
ELG1 DNA repair: inhibitors of ELG1-dependent DNA repair in HEK293T cells; HEK293T ELG1-luciferase reporter, luminescence, 16 h; DNA damage induced by 5-fluorouridine; Potency, µM (doses to about 46.1 µM), for the others: at the top dose activity change, negative = inhibition, most hits filed as inhibitors; actives 2.3% (n = 330,000); AID 504467; further: nearly all actives have a fitted effect of over 55% in size
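HEK293T cells expressing luciferase-tagged ELG1 (2,000/well) received 5-Fluorouridine plus compound or DMSO for 16 hr at 37 °C. Luciferase was read by ONE-Glo luminescence after 30 min at room temperature.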
TDP1 cell CPT: DT40-hTDP1 cell growth loss with CPT | chicken DT40 Tdp1-/-;hTDP1 cells + 20 nM CPT, ATP luminescence, 48 h | Potency, µM (highest dose often 46.2 µM), inactives show at the highest dose activity change, negative = growth inhibition, usual class: inhibitors | actives 12% (n = 420,000); further: nearly all actives have a fitted effect of over 55% in size
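Cell growth measured by CellTiter-Glo luminescence after a minimum 48 h, 37 C compound exposure with 20 nM CPT in Tdp1-knockout DT40 cells stably expressing hTDP1, seeded 400/well; qHTS titration format.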
RORgamma inh: blocks mouse ROR gamma transcriptional activity. Potency, µM (titrated, usually from 53.6 µM), inactives show top-dose activity change, negative = inhibition, usual class: inhibitors. actives 5.4% (n = 310,000). AID 2551. P51450. Drosophila S2 Gal4-RORgamma UAS-luciferase reporter, 20 h; further: nearly all actives have a fitted effect of over 60% in size
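ROR gamma transcriptional activity was tracked as Gal4-UAS luciferase output in stably transfected Drosophila Schneider cells, with compound added 1 hr before 700 uM copper sulfate induction and a 20 hr ambient-temperature incubation.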
VP16 counter: inhibits Gal4-VP16 luciferase reporter, ROR gamma counter-screen | actives 3.5% (n = 310,000) | Drosophila S2 Gal4-VP16 UAS-luciferase, luminescence, 20 h | AID 2546 | Potency, µM (series often up to 53.6 µM), for the others: top-dose activity, negative = inhibition, most hits filed as inhibitors;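 further: Gal4-VP16 expression switched on by copper sulfate through the metallothionein promoter; nearly all actives have a fitted effect of over 50% in size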
TDP1 cell noCPT: qHTS for Inhibitors of human tyrosyl-DNA phosphodiesterase 1 (TDP1): qHTS in cells in absence of CPT. Potency, µM (top dose mostly 46.2 µM), for inactives: top-dose activity change, negative = growth inhibition, actives largely listed as inhibitors. DT40 Tdp1-/- hTDP1 cells, no CPT, ATP luminescence, 48 h. AID 686978, 2013. actives 15% (n = 420,000); further: nearly all actives have a fitted effect of over 55% in size
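Stably hTDP1-transfected Tdp1-null chicken DT40 cells were treated with library compounds minus camptothecin and grown for at least 48 hr at 37 °C, after which cellular ATP was quantified by luminescence.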
Numbers without * were called inactive; ? = inconclusive; · = not tested or not shown. The call rests on the fitted dose curve; in most records, active means well fitted curve in the direction sought with a large enough effect; inconclusive means small, poorly fitted or top-dose-only effect, or another doubt; inactive means no such curve, though single readings can be large; an effect the other way counts as inactive or inconclusive. On the % scale 0 is the no-effect control and ±100 the full control effect; potency means the concentration at half of the fitted maximal effect.

SMILES	12-LOX inh	ELG1 DNA repair	TDP1 cell CPT	RORgamma inh	VP16 counter	TDP1 cell noCPT
Cc1cc(C)c2c(c1)NC(C(=O)O)C1CC=CC21 (centres undefined)	7.9µM*	2%	?	-24%	-5%	-20%
CC(C)CN(Cc1cccnc1)C1CN(C(=O)Nc2ccccc2F)C1	16%	·	·	·	·	·
COc1ccc(Cl)cc1N1C(=O)/C(=C/c2sccc2C)N=C1SCC(=O)NC1CC1	?	·	?	·	·	16µM*
COc1ccccc1Cn1nnc2c(=O)[nH]c(C3CCN(C(=O)c4ccc(F)cc4)CC3)nc21	-13%	?	1%	8%	-3%	0%
CCc1cc(-c2n[nH]c(C)c2-c2nc3ccccc3n2C)c(O)c(CN2CCN(C)CC2)c1O	27%	?	-18%	11%	-4%	-10%
CCN(CC)c1ccc(S(=O)(=O)N2CCOCC2)cc1NC(=O)CSC(=S)N1CCCC1	-9%	?	18µM*	·	·	10µM*
CN1CCN(c2nc(-c3ccccc3)nc(-c3ccccc3)c2C#N)CC1	-27%	?	?	-3%	-3%	?
Cc1ccccc1-n1c(-c2csc(C)c2C)n[nH]c1=S	?	?	?	2.8µM*	6.3µM*	?
COCCN(C)C[C@H]1C[C@H](CO)CN(C(=O)c2c(C)cccc2OC)C1	10%	·	·	·	·	·
CC(C)c1noc(-c2cn(C3CCCN(C(=O)c4ccccc4)C3)nn2)n1 (centres undefined)	12%	·	·	·	·	·
N#Cc1c(-c2ccc(Cl)cc2)cc(-c2ccc(Br)cc2)c(C#N)c1N	-13%	·	·	·	·	·
CCOc1ccc(/C=N/Nc2cc(N3CCOCC3)ncn2)c(O)c1	1%	·	5.8µM*	·	·	5.8µM*
CC1=C(C)C(=O)C(N2CCOCC2)=CC1=O	-25%	?	16µM*	22µM*	?	15µM*
O=C(/C=C/c1ccc(Cl)cc1)NC(=S)NN1CCCCC1c1cccnc1 (centres undefined)	·	-12%	·	2µM*	?	·
O=C(NCc1ccccc1)c1ccc(CS(=O)Cc2cccc(Cl)c2)o1 (centres undefined)	-2%	·	?	·	·	?
O=c1[nH]c2ccccc2n1C1=CCCC1	0%	-2%	-12%	0%	2%	?
CCOC(=O)C1=C(N)Oc2ccc(Br)cc2[C@@H]1[C@@H](C#N)C(=O)OCC	10µM*	·	4%	6%	0%	0%
Cc1ccc(-n2nc(C)c3c(C)cc(=O)n(CC(=O)Nc4cccc(C)c4C)c32)cc1	-12%	·	-8%	·	·	1.2µM*
COc1cccc(C#CC2=CC(=O)CC(C)(C)C2)c1	-22%	·	5.8µM*	·	·	2.9µM*
CCCc1ccc(OCc2ccc(C(=O)O)cc2)cc1	19%	·	·	·	·	·
CCCCCCCCCCNC(=O)C(=O)Nc1ccccn1	·	16%	-18%	?	?	?
Cc1ccc(COc2cccc3cc(-c4noc(-c5ccc(C)cc5)n4)c(=O)oc23)cc1	-14%	·	-19%	·	·	?
CCCS(=O)(=O)NC(=O)C1(C)CCN(C(=O)COCc2ccccc2)C1 (centres undefined)	?	·	-4%	·	·	-4%
O=C(/C=C/c1cccc([N+](=O)[O-])c1)NCCSCc1ccc(Cl)cc1Cl	-16%	?	29µM*	?	-25%	23µM*
